NS1 inh: inhibitors of influenza NS1 protein function. Potency, µM (top dose mostly 46.1 µM). actives 0.4% (n = 270,000); note: actives are rising curves; nearly all actives have a fitted effect of over 50% in size
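A cell-based growth assay was used: compounds that relieve NS1-induced slow growth of budding yeast raise OD600. Assay medium was yeast nitrogen base with ammonium sulphate and -URA supplement, pH 6.0, with 2% galactose.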
Shiga inhibitor: blocks Shiga toxin action in Vero cells. inhibition, % at 38.7 µM. Vero cells, Shiga toxin protein synthesis inhibition reporter. AID 2315. actives 9.2% (n = 290,000); in the data active = inhibition mostly above about 28%, no sharp cut-off; inactive = mostly below about 43%
Cycloheximide cs: affects cycloheximide protein synthesis inhibition readout, counter-screen; cell reporter, cycloheximide protein synthesis inhibition counterscreen; max response, %; actives 12% (n = 300,000); AID 2314; in the data active = max response mostly above about 13%, no sharp cut-off; inactive = mostly below about 14%; note: read at 38.3 µM for the half of the compounds with a filed dose
Tb PYK inh: inhibitors of Trypanosoma brucei pyruvate kinase | TbPYK enzyme, Kinase-Glo Plus ATP luminescence, 45 min | Potency, µM (highest dose often 76.8 µM), hits mostly inhibitors | actives 0.12% (n = 410,000); active = well fitted curve in the direction sought with a large enough effect; inconclusive = small, poorly fitted or top-dose-only effect, or another doubt; inactive = no such curve, though single readings can be large; an effect the other way counts as inactive or inconclusive; note: nearly all actives have a fitted effect of over 50% in size
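Luminescence from Kinase-Glo Plus, added after a 45-minute room-temperature reaction, served as the end-point read-out. The enzyme and substrate were preincubated with compound before ADP (130 uM final) initiated turnover. Concentration-effect curves came from normalized qHTS data.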
LmPK inh: LmPK (Leishmania mexicana) enzyme inhibition; Q27686; purified LmPK, Kinase-Glo ATP luminescence, 1 h; Potency, µM (top dose mostly 57.5 µM), actives largely listed as inhibitors; actives 0.37% (n = 290,000); AID 1721; active = well fitted curve in the direction sought with a large enough effect; inconclusive = small, poorly fitted or top-dose-only effect, or another doubt; inactive = no such curve, though single readings can be large; an effect the other way counts as inactive or inconclusive
Target sequence (Q27686 whole entry, looked up): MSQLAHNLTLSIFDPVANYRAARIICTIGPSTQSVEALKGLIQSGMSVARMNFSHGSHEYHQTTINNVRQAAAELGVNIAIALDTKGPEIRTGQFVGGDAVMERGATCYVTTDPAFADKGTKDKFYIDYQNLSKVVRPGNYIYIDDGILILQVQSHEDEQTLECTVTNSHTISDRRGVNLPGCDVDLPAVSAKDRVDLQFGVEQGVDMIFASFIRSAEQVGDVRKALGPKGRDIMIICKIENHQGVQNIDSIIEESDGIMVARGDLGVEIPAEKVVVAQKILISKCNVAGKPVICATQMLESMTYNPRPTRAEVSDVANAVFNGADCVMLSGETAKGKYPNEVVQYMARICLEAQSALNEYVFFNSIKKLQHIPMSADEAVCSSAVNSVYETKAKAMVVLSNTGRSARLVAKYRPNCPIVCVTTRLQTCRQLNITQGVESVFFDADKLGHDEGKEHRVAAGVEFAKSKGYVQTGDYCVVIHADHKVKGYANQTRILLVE
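In 50 mM imidazole pH 7.2 with 7 mM MgCl2, LmPK (0.1 nM) turned over PEP (0.5 mM) and ADP (0.1 mM) for 1 h at room temperature. Luciferase read-out of ATP.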
SARS PLP yeast: SARS-CoV PLP inhibition in yeast; AID 485353; Potency, µM (series often up to 32.9 µM), most hits filed as activators; actives 0.19% (n = 330,000); S. cerevisiae expressing SARS-CoV PLpro, growth rescue; note: nearly all actives have a fitted effect of over 55% in size
Hits are given with their value; i = inactive; ? = inconclusive; nt = not tested or not shown. This excerpt belongs to a sample that is enriched for hits. Unless noted, calls come from the whole dose curve.

SMILES | NS1 inh | Shiga inhibitor | Cycloheximide cs | Tb PYK inh | LmPK inh | SARS PLP yeast
COc1ccc(-c2nc(-c3ccccc3)c(-c3cc([N+](=O)[O-])ccc3C)[nH]2)cc1O | i | i | i | i | i | i
COc1ccc(-c2noc(-c3ccoc3C)n2)cc1OC | i | i | i | i | i | i
COc1ccc2c(-c3cc4ccc(OCc5ccc(F)cc5)cc4oc3=O)cc(=O)oc2c1 | i | i | i | i | i | i
Cc1cccc(C(=O)Nc2cc3c(cc2C)n(C)c(=O)n3C)c1 | nt | nt | nt | i | nt | nt
CN(C)c1ccc(C(=O)N2CCCC2)cc1 | nt | i | i | i | i | i
Cc1nn(-c2ccc(C(=O)O)cc2)c(N)c1-c1ccccc1 | i | 23 | 28 | i | i | i
C/C(=N\NC(=O)c1ccc2c(c1)OCO2)c1ccc(O)cc1 | i | 41.4 | 33.2 | i | i | i
Fc1ccc(N=C2NN=C(c3cc(F)ccc3F)CS2)cc1 | i | 69 | 54 | i | i | i
O=C(CNC(=O)c1cccs1)NC1=NCCS1 | i | 21 | 42 | i | i | i
Cc1nc2sc(C(=O)Nc3ccccc3)c(N)c2c(C)c1[N+](=O)[O-] | nt | 91 | 50 | i | i | i
CN(C)c1ccc(C(=O)/C=C/c2ccccc2)cc1 | nt | 105 | 44 | i | i | i
Cc1ccc(NC(=O)Cn2c(=O)n(-c3ccc(CC(=O)NCC4CCCO4)cc3)c(=O)c3ccccc32)cc1 (centres undefined) | nt | nt | nt | i | nt | nt
CC1(C(=O)Nc2ccc3nc[nH]c3c2)CCN1C(=O)C/C=C/c1ccccc1 (centres undefined) | nt | nt | nt | i | nt | nt
COc1cccc(N2CCN(S(=O)(=O)c3ccc4c(c3)oc(=O)n4C)CC2)c1 | i | i | 16.6 | i | i | i
CC(C)(C)NC(=S)Nc1ccc(Nc2ccccc2)cc1 | i | 46.4 | 19.1 | i | i | i
CCN(CC)c1nc(SCCOC(=O)Nc2ccccc2)nc(N(CC)CC)n1 | i | i | 16 | i | i | i
Cc1ccc(SCCC(=O)N2CCC(C(N)=O)CC2)cc1 | i | i | 14 | i | i | ?
FC(F)(F)c1ccccc1-c1nc(-c2ccncc2)no1 | i | 47.5 | 39.9 | i | i | i
O=C(Nc1ccc2nn(-c3ccccc3)nc2c1)c1cc2ccccc2o1 | nt | nt | nt | i | nt | nt
CC(NC(=O)c1noc2c1CCCCC2)c1ccccc1 (centres undefined) | i | 45 | 33 | i | i | i
COc1ccc(/C=C\c2onc(C)c2S(=O)(=O)N2CCC(C(=O)Nc3cccc(Cl)c3)CC2)cc1 | nt | nt | nt | i | nt | nt
Cc1cccc(C(=O)OCC(=O)N2CCN(C(=O)c3ccco3)CC2)c1O | nt | nt | nt | i | nt | i
Cc1cc(C)n(CCc2nc(-c3cccs3)cs2)n1 | i | 40 | i | i | i | i
CCCNC(=O)c1cc2ccccc2c(=O)o1 | i | 56.7 | 20.6 | i | i | i
CCN1CCN(C(=O)c2cc3ccc(OC)cc3[nH]2)CC1 | i | 60.2 | 30.5 | i | i | i
SMILES | NS1 inh | Shiga inhibitor | Cycloheximide cs | Tb PYK inh | LmPK inh | SARS PLP yeast
CN(c1ccccc1)S(=O)(=O)c1cccc2ccccc12 | i | nt | i | i | i | i
Cc1ccccc1NC(=O)Nc1cnccn1 | i | i | i | i | i | ?
COCC(C)NS(=O)(=O)c1ccc(NC(=O)C(Cc2ccccc2)NC(N)=O)cc1 (centres undefined) | i | i | i | i | i | i
O=C1CCN(C(=O)/C=C/c2ccccc2)c2ccccc21 | i | 41.2 | 28.0 | i | i | i
Cc1ccc(S(=O)(=O)Nc2ccccc2C(N)=O)cc1 | i | i | i | i | i | nt
COc1cccc(NC(=O)c2ccc(OC(F)(F)F)cc2)c1 | nt | nt | nt | i | nt | i
CC(C(=O)Nc1cc(Cl)cc(Cl)c1)N1CCCC1 (centres undefined) | i | i | i | i | i | i
CCCCC(=O)Nc1cccc(NC(=O)c2ccc(Br)o2)c1 | i | i | i | i | i | i
COc1ccc(CNc2nc3ccccc3s2)cc1OC | i | 66 | 45 | i | i | i
Cc1cccc(OCCn2nnc3ccccc32)c1C | i | nt | 42 | i | i | i
COc1ccccc1CNC(=O)C1CC(c2ccccc2C(F)(F)F)=NO1 (centres undefined) | i | i | i | i | i | i
CC(C)N(Cc1ccccc1)C(=O)c1nc(-c2ccc(Cl)cc2)n2c1CCCCC2 | nt | nt | nt | i | nt | nt
COc1cc(OC)cc(-c2n[nH]c(=S)n2-c2ccc3c(c2)OCO3)c1 | i | i | i | ? | 5µM | i
CN(CCOc1ccc(C=C2C(=O)NC(=O)NC2=O)cc1)c1ccccn1 | nt | i | 27 | ? | i | i
COc1ccccc1-c1csc(Cc2nnc3n2CCCCC3)n1 | i | 153 | 46 | i | i | i
Cc1ccc(Cn2c(SCc3ccc(C(=O)NC4CCCCC4)cc3)nc3ccncc32)cc1 | nt | nt | nt | i | nt | nt
CC(OC(=O)CCc1nc2ccccc2c(=O)[nH]1)C(=O)c1ccc(C(C)(C)C)cc1 (centres undefined) | i | 60 | 22 | i | i | i
CCOc1ccc(NC(=O)C2CCN(S(=O)(=O)c3ccc4c(c3)oc(=O)n4C)CC2)cc1 | nt | nt | nt | i | nt | nt
CC(C)Oc1ccc(CCC(=O)N/N=C/c2ccc3c(c2)OCO3)cc1 | i | i | i | i | i | i
CN(C)CCCN(C(=O)c1cccs1)c1nc2cc3c(cc2s1)OCO3 | nt | i | 17 | i | i | i
c1ccc2c(c1)ccn1c(Cc3ccsc3)c(C3CCCCC3)nc21 | nt | nt | nt | i | nt | nt
COc1cc(/C=N/O)ccc1Oc1ccc([N+](=O)[O-])cc1[N+](=O)[O-] | nt | i | i | i | i | i
CSCC[C@H](N)C(=O)N[C@@H](CCC(=O)O)C(=O)N[C@H](C(=O)NCC(=O)N[C@@H](Cc1c[nH]c2ccccc12)C(=O)N[C@@H](Cc1ccc(O)cc1)C(=O)N[C@@H](CCCNC(=N)N)C(=O)N[C@@H](CO)C(=O)N1CCC[C@H]1C(=O)N[C@@H](Cc1ccccc1)C(=O)N[C@@H](CO)C(=O)N[C@@H](CCCNC(=N)N)C(=O)N[C@H](C(=O)N[C@H](C(=O)N[C@@H](Cc1cnc[nH]1)C(=O)N[C@@H](CC(C)C)C(=O)N[C@@H](Cc1ccc(O)cc1)C(=O)N[C@@H](CCCNC(=N)N)C(=O)N[C@@H](CC(N)=O)C(=O)NCC(=O)N[C@@H](CCCCN)C(=O)O)C(C)C)C(C)C)C(C)C | nt | i | i | nt | nt | nt
CC(NC(=O)CCSCc1ccccc1F)c1ccccc1 (centres undefined) | i | 65 | 58 | i | i | i
O=C(NCc1ccc(Cl)cc1)N1CCc2ccccc2C1 | i | i | 29 | i | i | i
SMILES | NS1 inh | Shiga inhibitor | Cycloheximide cs | Tb PYK inh | LmPK inh | SARS PLP yeast
CCOC(=O)C1=C(C)NC(C)=C(C(=O)OCC)C1C(=O)OCC(=O)NC1CCCCC1 | nt | nt | nt | i | nt | i
CCN(Cc1cnn(C)c1)C(=O)c1cc(COc2ccc(F)cc2F)on1 | i | i | 15 | i | i | i
Cc1ccc(-c2nc3ncccn3c2Nc2ccc3c(c2)OCCO3)o1 | i | 70 | 27 | i | i | i
CCN1CCN(P2(=O)C=C(c3ccccc3)OC(c3ccccc3)=C2)CC1 | i | i | i | i | i | i
O=c1ccc(C(F)(F)F)cn1Cc1cc(=O)n2cc(Br)ccc2n1 | i | i | i | i | i | i
Cc1ccc(NC(=O)c2csc(-c3ccccc3)c2C)cc1 | i | 199.0 | 53.9 | i | i | i
COc1ccc(Cc2nc3ccc(C(=O)NCc4ncc(C)[nH]4)cc3o2)cc1OC | i | i | i | i | i | i
COc1cccc(NC(=O)NCc2ccccc2Cl)c1 | nt | nt | nt | i | nt | nt
O=C(CSc1ccc(F)cc1)Nc1ccccc1Br | nt | i | 32.6 | i | i | i
COc1ccc(OC)c(-c2noc(N3CCN(c4ccc(Cl)cc4)CC3)n2)c1 | nt | nt | nt | i | nt | nt
O=C(CCC(=O)c1ccccc1)Nc1ccccc1OC(F)F | i | i | i | i | i | i
